Laboratory results published in PubChem BioAssay.
The source made the active and inactive calls. Unless noted, how the calls were made is not given here.

Tests used:
[1] = anti-His antibody binders, primary screen, artefact control for SMM control protein annotation, biochemical, small-molecule microarray, 635 nm fluorescence (AID 1128); settings: anti-His Alexa647 antibody binding, higher = more signal;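 further: score merges feature fluorescence with signal-to-noise for each printed compound spot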
[2] = tested on: Human papillomavirus type 1a E7 protein (residues 1-88); experiment: HPV1a E7 small-molecule binders, primary screen, biochemical, small-molecule microarray, residues 1-88, 635 nm (AID 1129); settings: small-molecule microarray binding, fluorescence 635 nm; higher = more signal
[3] = target: Focal adhesion kinase 1 (Homo sapiens) (UniProt Q05397); experiment: small-molecule microarray binders of FAK, primary screen, biochemical, 635/667 nm fluorescence, BSA, DTT (AID 1130); settings: PTK2 binding, 635 nm fluorescence, higher = more signal;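 further: composite of spot emission at 667 nm and signal to noise over triplicate slides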
[4] = tested on: Fibrinogen (Alexa647-labelled); experiment: fibrinogen binders on compound microarrays, profiling panel, artefact control for SMM control-protein annotation, biochemical, small-molecule microarray, 635/667 nm fluorescence (AID 1131); settings: fibrinogen-A647 binding fluorescence, higher = more signal;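 further: z-score merges 667 nm fluorescence with per-spot signal-to-noise over triplicate slides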
[5] = target: Follistatin (Homo sapiens) (UniProt P19883); experiment: follistatin binders on small-molecule microarrays, primary screen, biochemical, small-molecule microarray, 635/667 nm fluorescence (AID 1132); settings: FST binding, 635 nm fluorescence, higher = more signal
[6] = target: Fibroblast growth factor 2 (Homo sapiens) (UniProt P09038); experiment: FGF2 binders on small-molecule microarrays, primary screen, biochemical, small-molecule microarray, 635/667 nm fluorescence (AID 1133); settings: small-molecule microarray binding, FGF2, fluorescence 635/667; higher = more signal
[7] = mitochondrial membrane potential change in A549 cells, profiling panel, cell-based, JC-1 fluorescence, basal, 24 h, 100 nL (AID 1138); settings: higher = more signal;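 further: A549 lung adenocarcinoma cells under basal conditions with no added stimulus; test concentration not given here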
[8] = tested on: Lefty1; experiment: Lefty1 binders on small-molecule microarrays, primary screen, biochemical, small-molecule microarray, 635/667 nm fluorescence (AID 1139); settings: small-molecule microarray binding, fluorescence 635/667; higher = more signal
[9] = tested on: wheat germ agglutinin (Triticum aestivum), Alexa647-labelled; experiment: wheat germ agglutinin binders on compound microarrays, profiling panel, artefact control for SMM control-protein annotation, biochemical, small-molecule microarray, 635/667 nm fluorescence (AID 1140); settings: WGA-A647 binding, 635 nm fluorescence, higher = more signal;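 further: score merges 667 nm feature emission with signal to noise over triplicate slides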
[10] = target: Luciferin 4-monooxygenase (Photinus pyralis) (UniProt P08659); experiment: firefly luciferase enzyme inhibitors, primary screen, biochemical, luminescence, purified enzyme, 2006 set (AID 1141); settings: SteadyGlo luminescence, 30 min, higher = more signal, called active from +8 up or from −8 down;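 further: cell-free assay with purified firefly luciferase at 100 ng per well in PBS; test concentration not given here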
[11] = tested on: Wnt5a (protein binding on small-molecule microarray); experiment: Wnt5a binders on small-molecule microarray, primary screen, biophysical, 635/667 nm fluorescence (AID 1142); settings: 635 nm fluorescence, higher = more signal;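 further: fluorescence read at 667 nm with signal to noise per printed feature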
[12] = cell viability in Huh7 cells, primary screen, cytotoxicity control for HCV replication inhibitor project, CellTiter-Glo luminescence, basal, 48 h (AID 1143); settings: Huh7 HCV replicon, higher = more signal, called active from +8 up or from −8 down;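 further: Huh7 hepatoma cells carrying a hepatitis C replication reporter with no stimulus; test concentration not given here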
[13] = P. aeruginosa biofilm formation inhibitors, primary screen, PAO1 strain, BacTiter-Glo luminescence, LB-PBS (AID 1144); settings: 12 h, higher = more signal
[14] = CREB reporter modulators without forskolin, primary screen, cell-based, PC12, CRE-LacZ reporter, unstimulated (AID 1145); settings: no forskolin, luminescence, 4.5 h, higher = more signal, called active from +8 up or from −8 down
[15] = CREB reporter modulators under forskolin, primary screen, cell-based, PC12, CRE-LacZ reporter, forskolin-stimulated (AID 1146); settings: luminescence, 4.5 h, higher = more signal, called active from +8 up or from −8 down;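 further: PC12 cells with 6xCRE LacZ reporter stimulated by forskolin 10 µM; beta-galactosidase reporter signal reflecting CREB driven transcription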
[16] = target: Streptavidin (Streptomyces avidinii) (UniProt P22629); experiment: streptavidin binders on small-molecule microarray, primary screen, artefact control for SMM compound annotation, biophysical, 635/667 nm fluorescence (AID 1147); settings: streptavidin binding, higher = more signal;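 further: signal reflects streptavidin binding to arrayed compounds as a control protein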
[17] = small-molecule binders of probe aInhba, primary screen, biochemical, small-molecule microarray, 635/667 nm fluorescence (AID 1148); settings: higher = more signal;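 further: score merges 667nm spot fluorescence with signal-to-noise for antibody binding to printed compounds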
[18] = target: Torsin-1A (Homo sapiens) (UniProt O14656); experiment: torsin A binders from cell lysate, primary screen, small-molecule microarray, wild-type, 635/667 nm (AID 1149); settings: COS7 hTOR1A-WT lysate, 635 nm fluorescence, higher = more signal
[19] = target: Torsin-1A (Homo sapiens) (UniProt O14656); experiment: small-molecule binders of mutant TOR1A in lysate, primary screen, cell lysate, small-molecule microarray, COS7 lysate, 635/667 nm fluorescence (AID 1150); settings: COS7 hTOR1A mutant lysate, 635 nm fluorescence, higher = more signal;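 further: score pools 667 nm emission and signal to noise measuring lysate protein binding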
[20] = tested on: Sonic hedgehog protein (Shh); experiment: small-molecule binders of Shh protein, primary screen, biochemical, small-molecule microarray, 635/667 nm fluorescence (AID 1151); settings: small-molecule microarray binding, 635 nm fluorescence; higher = more signal;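 further: Shh protein binding to compounds spotted on small-molecule microarray slides; score combines spot fluorescence intensity with signal-to-noise across triplicate slides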

Fibroblast growth factor 2 (Homo sapiens), sequence (P09038 whole entry, looked up): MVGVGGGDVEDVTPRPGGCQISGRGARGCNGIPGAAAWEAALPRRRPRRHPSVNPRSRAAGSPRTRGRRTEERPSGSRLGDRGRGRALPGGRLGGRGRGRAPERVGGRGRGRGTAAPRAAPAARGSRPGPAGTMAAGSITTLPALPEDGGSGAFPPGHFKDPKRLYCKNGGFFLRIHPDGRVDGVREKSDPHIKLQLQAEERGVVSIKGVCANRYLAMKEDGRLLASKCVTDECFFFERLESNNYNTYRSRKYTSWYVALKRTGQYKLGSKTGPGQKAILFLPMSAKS
Luciferin 4-monooxygenase (Photinus pyralis), sequence (P08659 whole entry, looked up): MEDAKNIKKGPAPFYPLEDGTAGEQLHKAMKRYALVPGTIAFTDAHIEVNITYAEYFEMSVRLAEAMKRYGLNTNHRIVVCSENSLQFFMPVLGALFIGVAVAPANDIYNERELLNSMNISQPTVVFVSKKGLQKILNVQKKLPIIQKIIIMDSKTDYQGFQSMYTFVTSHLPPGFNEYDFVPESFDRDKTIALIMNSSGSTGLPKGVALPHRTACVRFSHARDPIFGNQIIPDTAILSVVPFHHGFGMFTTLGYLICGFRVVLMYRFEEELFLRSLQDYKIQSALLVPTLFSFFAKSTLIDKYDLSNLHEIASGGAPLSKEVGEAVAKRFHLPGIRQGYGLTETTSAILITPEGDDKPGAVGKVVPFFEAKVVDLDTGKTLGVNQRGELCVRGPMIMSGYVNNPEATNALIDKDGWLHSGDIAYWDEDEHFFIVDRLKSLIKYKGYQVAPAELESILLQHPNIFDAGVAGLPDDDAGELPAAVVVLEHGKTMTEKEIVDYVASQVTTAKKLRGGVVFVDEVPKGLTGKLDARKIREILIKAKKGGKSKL
Focal adhesion kinase 1 (Homo sapiens), sequence (Q05397 whole entry, looked up): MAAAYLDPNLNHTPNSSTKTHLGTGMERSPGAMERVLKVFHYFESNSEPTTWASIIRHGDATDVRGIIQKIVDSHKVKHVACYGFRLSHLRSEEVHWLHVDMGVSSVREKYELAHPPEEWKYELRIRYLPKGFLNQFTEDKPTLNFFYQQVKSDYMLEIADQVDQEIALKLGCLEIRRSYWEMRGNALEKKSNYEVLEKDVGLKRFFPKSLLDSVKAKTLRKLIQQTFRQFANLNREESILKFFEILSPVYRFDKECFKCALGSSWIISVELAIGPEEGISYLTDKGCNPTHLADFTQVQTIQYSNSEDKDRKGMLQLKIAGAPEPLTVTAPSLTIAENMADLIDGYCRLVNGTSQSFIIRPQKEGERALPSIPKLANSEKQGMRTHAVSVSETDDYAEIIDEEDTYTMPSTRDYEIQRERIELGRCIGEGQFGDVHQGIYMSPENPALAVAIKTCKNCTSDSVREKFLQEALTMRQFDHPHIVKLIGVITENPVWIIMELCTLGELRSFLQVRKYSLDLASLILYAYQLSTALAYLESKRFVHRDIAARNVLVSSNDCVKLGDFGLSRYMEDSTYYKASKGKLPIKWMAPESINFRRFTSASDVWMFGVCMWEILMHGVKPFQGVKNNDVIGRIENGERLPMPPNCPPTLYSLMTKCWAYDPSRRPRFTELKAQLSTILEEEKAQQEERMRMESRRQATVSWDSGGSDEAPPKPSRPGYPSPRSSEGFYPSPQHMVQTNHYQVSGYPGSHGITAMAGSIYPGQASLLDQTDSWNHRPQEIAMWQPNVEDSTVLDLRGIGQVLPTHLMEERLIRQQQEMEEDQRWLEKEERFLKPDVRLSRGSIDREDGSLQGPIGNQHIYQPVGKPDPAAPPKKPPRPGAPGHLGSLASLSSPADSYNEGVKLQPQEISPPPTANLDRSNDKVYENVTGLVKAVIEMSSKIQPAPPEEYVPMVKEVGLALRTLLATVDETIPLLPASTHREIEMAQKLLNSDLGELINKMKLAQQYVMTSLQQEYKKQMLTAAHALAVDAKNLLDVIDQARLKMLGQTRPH
Streptavidin (Streptomyces avidinii), sequence (P22629 whole entry, looked up): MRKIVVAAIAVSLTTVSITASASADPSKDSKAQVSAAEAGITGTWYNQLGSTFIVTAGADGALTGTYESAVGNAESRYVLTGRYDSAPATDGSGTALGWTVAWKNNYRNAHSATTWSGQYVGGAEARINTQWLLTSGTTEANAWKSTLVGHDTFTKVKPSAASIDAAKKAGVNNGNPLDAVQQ
Torsin-1A (Homo sapiens), sequence (O14656 whole entry, looked up): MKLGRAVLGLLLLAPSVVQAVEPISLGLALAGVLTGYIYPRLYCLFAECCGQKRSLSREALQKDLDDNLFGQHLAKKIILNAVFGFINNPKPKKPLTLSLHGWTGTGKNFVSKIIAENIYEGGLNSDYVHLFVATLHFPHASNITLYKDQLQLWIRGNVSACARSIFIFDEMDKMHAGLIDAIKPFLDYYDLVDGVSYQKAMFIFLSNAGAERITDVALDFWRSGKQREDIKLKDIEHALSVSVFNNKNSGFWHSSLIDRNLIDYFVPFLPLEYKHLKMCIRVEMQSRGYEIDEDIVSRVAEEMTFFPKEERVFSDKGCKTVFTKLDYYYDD
Follistatin (Homo sapiens), sequence (P19883 whole entry, looked up): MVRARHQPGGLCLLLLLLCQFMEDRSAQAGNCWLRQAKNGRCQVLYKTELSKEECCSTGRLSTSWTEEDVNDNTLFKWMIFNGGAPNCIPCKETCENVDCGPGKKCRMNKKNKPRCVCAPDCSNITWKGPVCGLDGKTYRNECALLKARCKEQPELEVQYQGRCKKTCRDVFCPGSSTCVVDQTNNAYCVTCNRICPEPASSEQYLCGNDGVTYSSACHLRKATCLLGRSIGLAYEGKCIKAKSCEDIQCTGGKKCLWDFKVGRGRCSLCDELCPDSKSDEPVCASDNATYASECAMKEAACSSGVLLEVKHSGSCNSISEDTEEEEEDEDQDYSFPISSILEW

| Compound | composite z-score [1] | composite z-score [2] | composite z-score [3] | composite z-score [4] | composite z-score [5] | composite z-score [6] | z-score [7] | composite z-score [8] | composite z-score [9] | z-score [10] | composite z-score [11] | z-score [12] | z-score [13] | z-score [14] | z-score [15] | composite z-score [16] | composite z-score [17] | composite z-score [18] | composite z-score [19] | composite z-score [20] |
| --- | --- | --- | --- | --- | --- | --- | --- | --- | --- | --- | --- | --- | --- | --- | --- | --- | --- | --- | --- | --- |
| O=C1N(Cc2ccccc2)c2ccccc2[C@H]2OC(c3ccc(OCCCO)cc3)=N[C@@]12Cc1ccccc1 | 2.1 | 1.19 | 0.6 | 0.696 | 1.35 | 1.52 | -1.4 | 0.584 | 0.694 | -2.98 (inactive) | 0.806 | -4.93 (inactive) | -0.0376 (inactive) | 0.708 (inactive) | -1.07 (inactive) | 0.0454 | 0.147 | -0.0599 | 0.242 | 1.64 |
| CCCCN1CC=CC23O[C@@H]4C=CCOC(=O)[C@@H]4[C@H]2C(=O)N(C(CO)C(C)C)[C@@H]3C1=O (stereo not given in full) | -1.13 | -0.663 | -0.813 | -0.328 | 0.389 | 0.126 | 0.406 | -0.12 | -0.708 | -0.606 (inactive) | -0.0661 | 0.233 (inactive) | 0.946 (inactive) | 0.463 (inactive) | 0.547 (inactive) | -0.507 | -0.34 | -0.241 | -0.436 | 0.605 |
| COC(=O)[C@@]1(Cc2ccc(OC)cc2)[C@H]2c3cc(C(=O)N(C)C)n(Cc4ccsc4Br)c3C[C@H]2CN1C(=O)c1ccccc1 | 1.74 | 1.09 | 0.957 | 0.862 | -0.244 | -0.29 | 0.292 | -0.538 | 0.669 | 1.05 (inactive) | 0.286 | -0.21 (inactive) | 0.00572 (inactive) | 0.597 (inactive) | 0.217 (inactive) | 0.705 | 0.571 | -0.0008 | 0.808 | 0.105 |
| CC[C@H](C)C(=O)O[C@H]1CC[C@]2(C)C3=C(CCC2C1(C)C)[C@]1(C)CC[C@H]([C@H](C)CCCC(C)C)[C@@]1(C)CC3 (stereo not given in full) | 0.226 | 0.666 | 0.122 | 0.367 | 0.538 | 0.35 | 1.15 | 0.721 | 0.0438 | -1.4 (inactive) | 0.0143 | 0.15 (inactive) | -0.0646 (inactive) | 0.947 (inactive) | -1.24 (inactive) | 0.984 | -0.292 | 0.214 | 0.339 | 0.613 |
| O=C1O[C@H](c2ccccc2)[C@H](c2ccccc2)N2[C@H]1[C@@H](C(=O)N1CCN(c3ncccn3)CC1)[C@]1(C(=O)Nc3ccccc31)[C@H]2c1ccc(O)cc1 | 2.34 | 1.07 | 0.759 | 0.635 | 0.889 | 0.451 | 0.028 | -0.116 | 0.185 | -1.3 (inactive) | 0.186 | -2.48 (inactive) | -0.151 (inactive) | 0.299 (inactive) | -0.682 (inactive) | -0.0699 | 0.0018 | 0.103 | 0.799 | 0.0388 |
| NCCCC[C@@H]1NC(=O)[C@H]2C[C@@H](C(=O)O)[C@@H](c3cccc(OCCO)c3)N2C1=O | 3 | 1.26 | 0.188 | 0.577 | 1.41 | 1.69 | -1.44 | 1.64 | 1.44 | -1.08 (inactive) | 0.424 | 0.0458 (inactive) | -0.0686 (inactive) | -0.943 (inactive) | 0.963 (inactive) | 1.99 | 0.15 | 1.18 | 1.7 | 1.85 |
| CN1C(=O)C2C=CC(C(O)c3ccc(-c4ccccc4)s3)N(Nc3ccccc3)C2C1=O (stereo not given) | 1.33 | 1.19 | 0.283 | 0.96 | 1.12 | -0.0002 | 0.5 | -0.304 | 1.07 | 0.17 (inactive) | -0.24 | 0.809 (inactive) | -0.46 (inactive) | 0.429 (inactive) | -0.666 (inactive) | 2.23 | 0.395 | 0.0922 | 0.271 | -0.212 |
| CCOC(=O)C1=CC[C@@H](c2ccccc2Cl)N(S(=O)(=O)c2ccc(C)cc2)[C@H]1c1cccc(OC)c1 | 0.413 | 1.05 | 0.1 | 0.737 | 0.176 | 0.0652 | 0.0495 | -0.0177 | 0.54 | 0.658 (inactive) | 0.142 | -1.84 (inactive) | 1.15 (inactive) | 0.425 (inactive) | 0.173 (inactive) | 0.333 | -0.0695 | 0.368 | 0.0635 | -0.476 |
| COC(=O)[C@H](Cc1ccc(O)cc1)N1CC2=CCCC=C[C@@H]2[C@H]1[C@H](O)Cc1ccccc1 | 0.0409 | -0.24 | -0.0148 | 0.92 | 0.359 | 0.348 | -0.934 | 0.58 | 0.216 | -1.63 (inactive) | 0.0799 | -0.567 (inactive) | -1.21 (inactive) | 2.13 (inactive) | 1.24 (inactive) | -0.53 | 0.0108 | -0.246 | -0.0258 | 0.33 |
| CC(=O)NCCCC[C@@H]1NC(=O)[C@@H]2C[C@H](C(=O)NCCCCCC[N+](C)(C)C)[C@H](c3ccc(O)cc3)N2C1=O | 3.45 | 0.377 | -0.153 | 0.333 | 1.41 | 1.56 | -0.856 | 0.907 | 0.78 | 0.32 (inactive) | 0.0463 | 0.159 (inactive) | 0.795 (inactive) | -0.675 (inactive) | -0.293 (inactive) | -0.314 | -0.105 | 0.0055 | 0.885 | 1.75 |
